Screening data: PubChem BioAssay, The Scripps Research Institute Molecular Screening Center
Only some compounds are listed: those with a hit (about 2.4% of all), similar ones and a draw of the others.
ULK1 inh: human ULK1 kinase inhibition, primary screen | O75385 | AlphaScreen Atg13 phosphorylation by ULK1, luminescence | inhibition, % at 5.96 µM | AID 1259251 | actives 1.9% (n = 30,000); in the data active = inhibition above about 43%;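 also: 0% = median of compound wells and 100% = no enzyme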
ASK1 inh: inhibitors of human ASK1 kinase. Q99683. AlphaScreen MKK6 phosphorylation by ASK1, luminescence. inhibition, % at 7.44 µM. actives 0.99% (n = 22,000). AID 1159602; in the data active = inhibition above about 35%;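 also: 0% = median of compound wells and 100% = no enzyme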
An asterisk follows results filed as active; . = no result shown.

SMILES	ULK1 inh	ASK1 inh
CC(C)n1cnc2c(Nc3ccccc3)nc(Nc3ccncn3)nc21	50*	-5
CN1CCN(Cc2cccc(NC(=O)c3cccc(-n4cc(NC(=O)Cc5ccccc5)cn4)c3)c2)CC1	1	10
c1cc(N2CCOCC2)ccc1Nc1nc(-c2ccc(N3CCOCC3)nc2)nc2c1ncn2C1CCCCC1	15	27
O=C(NCCN1CCOCC1)c1cccc(-n2ccc3cc(Nc4ccccc4Cl)ccc32)c1	-45	-6
CC(C)n1c(Nc2cccc(N(C)C)c2)nc2c(Nc3ccc(N4CCOCC4)cc3)ncnc21	22	37*
CS(=O)(=O)Cc1ccc(-c2ccnc(Nc3ccc(S(N)(=O)=O)cc3)n2)cc1	50*	-14
O=C(NCCO)c1ccnc(N2CCN(Cc3ccc4c(c3)OCO4)CC2)c1	2	-2
CCCNc1nc(Nc2nc3ccccc3n2C)nc2c1ncn2C1CCCCC1	41	2
CNS(=O)(=O)c1ccccc1Nc1cc(Nc2ccc(N3CCOCC3)cc2OC)ncc1C(F)(F)F	91*	8
CC(C)n1cnc2c(NCCOc3ccccc3)nc(Nc3ccc(-n4ccnc4)cc3)nc21	-2	27
CC(C)NC(=O)c1cccc(NC(=O)Nc2ccc(-c3ncnc4nc[nH]c34)cc2)c1	19	26
O=C(NC1CC1)c1ccc(-c2cc(Nc3ccc(Oc4ccccc4)cc3)ncn2)cc1	-24	-2
COc1ccccc1OCc1nc2ccc(-c3ccnc(N)n3)cc2[nH]1	48*	-1
CC(=O)c1cccc(-c2ncc(C)c(Nc3ccc(N4CCOCC4)cc3)n2)c1	19	15
Cc1cnc(NC2CCN(Cc3ccccc3)CC2)nc1Nc1ccccc1	16	8
c1ccc2[nH]c(CNc3nc(Nc4ccncc4)nc4c3ncn4-c3ccsc3)nc2c1	49*	18
Cc1ncn(-c2ccc(Nc3ncc(Br)c(-c4cnn(C)c4)n3)cc2)n1	85*	-68
Oc1ccc(CCNc2cc(Nc3ccccn3)ncn2)cc1	-8	0
CNC(=O)c1ncccc1Nc1cc(Nc2ccc(C(=O)N(C)C)cn2)ncc1C(F)(F)F	56*	7
N[C@@H](Cc1ccc(Br)cc1)C(=O)N1CCC(c2nc(-c3ccncc3)no2)C1 (some centres not stated)	3	-5
Cc1cc(Nc2ccc(N3CCOCC3)cc2)nc(N2CCN(c3ccccn3)CC2)n1	4	46*
COc1cccc(OC)c1CN1CCC(N)CC1	2	.
CCNc1nc(Nc2ccc3c(c2)OCO3)c2cc(OC)c(OC)cc2n1	-1	13
O=C(c1ccc(Nc2ccc3[nH]ncc3c2)nc1)N1CCOCC1	-2	-9
COc1cc(N)c(Cl)cc1C(=O)NC1CCNCC1OC (configuration not stated)	9	.
SMILES	ULK1 inh	ASK1 inh
c1cc(N2CCOCC2)ccc1Nc1nc(N2CCOCC2)nc2c1ncn2C1CCCCC1	33	-1
Cc1cnnn1-c1ccc(Nc2nccc(-c3ccc(NS(C)(=O)=O)cc3)n2)cc1	49*	6
O=C(NCc1nc2ccccc2[nH]1)c1cncc(-c2ccccc2)c1	1	5
CNC(=O)c1ncccc1Nc1cc(Nc2ccc3[nH]ncc3c2)ncc1C(F)(F)F	24	5
COc1ccc(Nc2nc(NCc3cccc(C(F)(F)F)c3)c3[nH]cnc3n2)cc1	-16	-13
CC(=O)c1cccc(-c2nc(NCCN(C(C)C)C(C)C)c3ncn(C(C)C)c3n2)c1	14	8
c1ccc(CN2CCC(Nc3cc(Nc4ccc(N5CCOCC5)cc4)ncn3)CC2)cc1	8	-5
O=C(Nc1ccc2[nH]ncc2c1)C1CCNCC1	56*	-2
COc1cc(NC(=O)c2csc(Nc3ccc4ncccc4c3)n2)cc(OC)c1OC	23	19
Cc1nc(C)n(-c2ccc(Nc3ncc(Br)c(-c4cnn(C)c4)n3)cc2)n1	87*	-93
Cc1cnc(Nc2cccc(N(C)C)c2)nc1Nc1ccccc1	23	15
Nc1nc(N2CCc3ccccc3C2)nc2c1ncn2CCN1CCCC1=O	5	-31
CCCCC(CC)CCC(CC(C)C)OS(=O)(=O)O (configuration not stated)	95*	.
NC(=O)c1ccccc1Nc1nc(Nc2ccc(N3CCCC3=O)cc2)ncc1Cl	92*	-100
OCCNc1ncnc2nc(Nc3nccc4ccccc34)[nH]c12	13	1
COc1ccc(-c2nc(NCCOc3ccccc3)c3ncn(CCN4CCCC4=O)c3n2)cn1	-24	3
COc1cccc2cc(-c3csc(NC(=O)c4cccc(F)c4)n3)oc12	-10	.
CCCS(=O)(=O)Nc1ccc2c(c1)CC(=O)N2C	-11	.
CCCNc1cc(NCC)ncn1	-5	11
c1ccc(Nc2nc(-c3ccc(N4CCOCC4)nc3)nc3c2ncn3C2CCCCC2)cc1	6	4
CN(C)S(=O)(=O)Nc1ccc(-c2ccnc(Nc3ccc(S(N)(=O)=O)cc3)n2)cc1	48*	3
CNC[C@H](O)c1ccc(O)c(O)c1	0	.
CS(=O)(=O)Cc1cccc(-c2ccnc(Nc3ccc(S(N)(=O)=O)cc3)n2)c1	7	-10
